Results on 26 molecules are retold here after PubChem BioAssay (NCI).

Molecules are shown by their SMILES. Where “and” joins values, the source holds several entries; their conditions need not be identical. Equal entries are not always repeated. The panel holds about 83,000 compounds, 20% with a hit somewhere; the sample as a whole holds those more often.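 96-well plates, one dose, 48 hours. Percent growth reported; active if below 10.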 Unmarked numbers belong to inactive results. Calls of active or inactive are those of the source.

The assay has as its system MDA-MB-468 breast. The experiment in a line: NCI-60 one-dose screen, 48 h (100 = growth as untreated, 0 = no growth, -100 = all killed). Particulars: 10 µM unless noted.
With `CCOC(=O)c1csc(-c2ccc(COC(=O)c3ccccc3)o2)n1`, the growth is 115%.

In the case of `O=C1NC(c2ccc(F)cc2)N=C2C(c3ccccc3)=NOC12` (stereo unspecified), the growth is 103%.

As to `CC(C)C1CCC(C)C(O)C1` (stereo unspecified), the growth is 98.5%.

Take `Cc1ccc(NC(=O)Cn2nncc2CN2C(=O)CSC2=O)cc1C`: the growth is 95.5%.

In the case of `COc1ccc(/C(C)=C(/c2ccc(OCCCN(C)C)cc2)c2ccc(OC(=O)c3ccccc3)cc2)cc1`, the growth is 94.9%.

`CCNc1nnnn1CC`: the growth was 101%.

For `O=C(Nc1ccc(Cl)cc1)C1=NCCCCN1`, the growth is 111%.

In the case of `C[C@@H](c1ccc2c(c1)[nH]c1ccc(Cl)cc12)c1nc2ccccc2[nH]1`, the growth is -3.2% (active).

Consider `O=C(CSc1nc2ccccc2c(=O)n1-c1ccccc1)Nc1ccc(S(=O)(=O)Nc2nccs2)cc1`, for which the growth is 56.4%.

Turning to `N#Cc1c(NC(=O)NCc2ccccc2)sc2c1CCCCC2`, the growth was -25.9% (active).

As for `C[C@]12C[C@@H](c3ccoc3)OC(=O)[C@@H]1CC[C@]1(C)[C@@H]2CC[C@@H](O)[C@]1(C)O`, the growth is 88.3%.

Take `O=C(Nc1nc(-c2ccccc2Cl)cs1)c1cc(-c2ccc(Cl)cc2)nc2ccc(Cl)cc12`: the growth is 89.4%.

As to `CCNCCOc1ccc(/C(=C(/CC)c2ccc(Cl)cc2)c2ccc(OCCCN(C)C)cc2)cc1`, the growth was -87% (active).

Consider `NC(=O)NN=C(C1CC1)C1CC1`, for which the growth is 119%.

For `CCOC(=O)C1=C(C)C(Cl)=N/C1=C\c1[nH]c(Cl)c(C)c1C(=O)OCC`, the growth is 102%.

With `O=C(C(=O)N1CCCC1)c1cn(CCCn2cc(C(=O)C(=O)N3CCCC3)c3cc(Br)ccc32)c2ccc(Br)cc12`, the growth was 70.4%.

In the case of `Cc1cc(C)c(S(=O)(=O)Oc2ccccc2[N+](=O)[O-])c(C)c1`, the growth is -0.215% (active).

For `O=[N+]([O-])c1ccc(Oc2ccccc2)cc1`, the growth was 103% and 113%.

Turning to `Nc1cc(C(F)(F)F)c(-c2cc(N3CCOCC3)nc(N3CCOCC3)n2)cn1`, the growth was -51.6% (active).

For the molecule `C/C(=C\CCc1ccoc1)CC/C=C(\C)CCCC1COC(=O)C1` (stereo unspecified), the growth is 97.4%.

In the case of `NCc1cn2cc(Cl)sc2n1`, the growth was 101%.

Regarding `NS(=O)(=O)c1ccc(NC(=O)/C(=C\c2ccc(Cl)cc2Cl)NC(=O)c2ccccc2)cc1`, the growth was 110%.

With `Cc1c(Cc2ccccc2)c(=O)oc2c(C)c(OCc3n[nH]c(=S)o3)ccc12`, the growth is 77.7%.

Turning to `Cc1ccc(S(=O)(=O)NCCCNc2nccc(-c3c(-c4ccccc4)nc4sccn34)n2)cc1`, the growth is 53.8%.

In the case of `Cc1ccc(NC(=O)Cn2cc(CN3CCN(c4ccnc5cc(Cl)ccc45)CC3)nn2)cc1`, the growth was 88.1%.

For `O=C(c1ccc(Cl)cc1)C(NCCO)c1ccc(Cl)cc1` (stereo unspecified), the growth was 84.1% and 114%.
